Results on 40 compounds are retold here after the supplement of paper PMC9950053.

Structures can show the parent of a compound that is named as a salt.

This assay deals with Danio rerio larvae (5 dpf). The experiment in a line: startle (activity period 16 minus period 15, 20-s interval sound) minus DMSO control (percentage points); higher = stronger startle response than DMSO larvae. The conditions noted are these: 10 µM; exposure time: 3 h pre-incubation + 3 h imaging. Here is the method: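 Wild-type 5 dpf zebrafish larvae (n=48 per drug, 96-well plates, 28.5 °C) were exposed to Tocris FDA-approved library compounds at 10 µM (0.1% DMSO) for 3 h before and 3 h during imaging. Images were taken every 6 s during visual (moving coloured lines) and acoustic stimuli, and larvae were tracked with the DeepLabCut-based Z-LaP Tracker. Each behavioural measure is the treated-group mean minus the DMSO vehicle control mean (n=844), in percentage points. This mapping covers compounds with 4-character plate codes.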
In the case of `Cc1cccc(C)c1OCC(C)N` (stereo not given) [Mexiletine hydrochloride], the startle is 0.959.

Take `CCC(C)(C)C(=O)O[C@H]1C[C@@H](C)C=C2C=C[C@H](C)[C@H](CC[C@@H]3C[C@@H](O)CC(=O)O3)[C@H]21` [Simvastatin]: the startle stood at 3.93.

On to `Cc1nc(Nc2ncc(C(=O)Nc3c(C)cccc3Cl)s2)cc(N2CCN(CCO)CC2)n1` [Dasatinib], for which the startle was -0.00442.

On to `CC1CNc2c(cccc2S(=O)(=O)N[C@@H](CCCNC(=N)N)C(=O)N2CC[C@@H](C)C[C@@H]2C(=O)O)C1` (stereo not given in full) [Argatroban], for which the startle amounted to 2.82.

`CC(=O)NC[C@H]1CN(c2ccc(N3CCOCC3)c(F)c2)C(=O)O1` [Linezolid]: the startle was determined as 2.73.

As for `CNC(=O)c1ccccc1Sc1ccc2c(/C=C/c3ccccn3)n[nH]c2c1` [Axitinib], the startle was -7.2.

On to `CN1CC2c3ccccc3Oc3ccc(Cl)cc3C2C1` (stereo not given) [Asenapine maleate], for which the startle was -6.16.

On to `Cc1cccc(CN2CCN(C(c3ccccc3)c3ccc(Cl)cc3)CC2)c1` (stereo not given) [Meclizine dihydrochloride], for which the startle is -7.54.

As to `C=CC(=O)N1CCC[C@@H](n2nc(-c3ccc(Oc4ccccc4)cc3)c3c(N)ncnc32)C1` [Ibrutinib], the startle was 4.43.

As for `CS(=O)(=O)CCNCc1ccc(-c2ccc3ncnc(Nc4ccc(OCc5cccc(F)c5)c(Cl)c4)c3c2)o1` [Lapatinib], the startle was -0.148.

For `CC(C)c1nc(N(C)S(C)(=O)=O)nc(-c2ccc(F)cc2)c1/C=C/[C@@H](O)C[C@@H](O)CC(=O)O` [Rosuvastatin calcium], the startle is -0.514.

As for `Cc1cc(C2CCCCC2)n(O)c(=O)c1` [Ciclopirox], the startle is -8.19.

For `CC(C)C(=O)Nc1ccc([N+](=O)[O-])c(C(F)(F)F)c1` [Flutamide], the startle is -5.6.

With `CC[C@H](C)C(=O)O[C@H]1C[C@@H](C)C=C2C=C[C@H](C)[C@H](CC[C@@H]3C[C@@H](O)CC(=O)O3)[C@H]21` [Lovastatin], the startle is -1.2.

For the compound `COc1c(C)c2c(c(O)c1C/C=C(\C)CCC(=O)O)C(=O)OC2` [Mycophenolic acid], the startle worked out at 3.04.

Turning to `C=C1[C@H](CO)[C@@H](O)C[C@@H]1n1cnc2c(=O)[nH]c(N)nc21` [Entecavir], the startle is 3.99.

Regarding `NS(=O)(=O)Cc1noc2ccccc12` [Zonisamide], the startle was found to be 5.14.

`CCCN(CCC)S(=O)(=O)c1ccc(C(=O)O)cc1` [Probenecid]: the startle was determined as 0.405.

Regarding `Nc1cccc2c1CN(C1CCC(=O)NC1=O)C2=O` (stereo not given) [Lenalidomide], the startle was -4.19.

Take `Nc1nc(Cl)nc2c1ncn2[C@@H]1O[C@H](CO)[C@@H](O)[C@@H]1F` [Clofarabine]: the startle came to 5.12.

`Cc1ccc(O)c([C@H](CCN(C(C)C)C(C)C)c2ccccc2)c1` [Tolterodine L-tartrate]: the startle is -5.5.

As to `CCc1c2c(nc3ccc(OC(=O)N4CCC(N5CCCCC5)CC4)cc13)-c1cc3c(c(=O)n1C2)COC(=O)[C@]3(O)CC`, the startle was 0.964.

As for `C/C(O)=C(\C#N)C(=O)Nc1ccc(C(F)(F)F)cc1` [Teriflunomide], the startle is -2.62.

On to `CN(C)CC/C=C1/c2ccccc2COc2ccc(CC(=O)O)cc21` [Olopatadine hydrochloride], for which the startle is 1.07.

As to `CO[C@H]1/C=C/O[C@@]2(C)Oc3c(C)c(O)c4c(O)c(c5c(nc6cc(C)ccn65)c4c3C2=O)NC(=O)/C(C)=C\C=C\[C@H](C)[C@H](O)[C@@H](C)[C@@H](O)[C@@H](C)[C@H](OC(C)=O)[C@@H]1C` [Rifaximin], the startle worked out at 1.18.

`C[C@]12CC[C@@H]3c4ccc(O)cc4C[C@@H](CCCCCCCCC[S+]([O-])CCCC(F)(F)C(F)(F)F)[C@H]3[C@@H]1CC[C@@H]2O` (stereo not given in full): the startle is -0.0663.

For `O=C(O[C@@H]1C[C@@H]2C[C@H]3C[C@H](C1)N2CC3=O)c1c[nH]c2ccccc12` [Dolasetron mesylate], the startle was 0.504.

With `COc1cccc2c1C(=O)c1c(O)c3c(c(O)c1C2=O)C[C@@](O)(C(=O)CO)C[C@@H]3O[C@H]1C[C@H](N)[C@H](O)[C@H](C)O1` [Doxorubicin hydrochloride], the startle was 3.54.

As for `CC(C)Nc1cccnc1N1CCN(C(=O)c2cc3cc(NS(C)(=O)=O)ccc3[nH]2)CC1` [Delavirdine mesylate], the startle was -4.71.

In the case of `OCCOCCN1CCN(C2=Nc3ccccc3Sc3ccccc32)CC1` [Quetiapine hemifumarate], the startle is -0.888.

As for `CCOC(=O)C1=C(COCCN)NC(C)=C(C(=O)OC)C1c1ccccc1Cl` (stereo not given) [Amlodipine besylate], the startle is 0.141.

For the compound `CN/C(=N\CCSCc1nc[nH]c1C)NC#N` [Cimetidine], the startle is 5.75.

Regarding `Brc1c(NC2=NCCN2)ccc2nccnc12`, the startle was -5.57.

As to `C#C[C@]1(O)CC[C@H]2[C@@H]3CCC4=CC(=O)CC[C@@H]4[C@H]3CC[C@@]21CC` [Levonorgestrel], the startle is -4.23.

For the compound `CN1CCN2c3ncccc3Cc3ccccc3C2C1` (stereo not given) [Mirtazapine], the startle was -6.05.

For the compound `Nc1nc2c(ncn2COCCO)c(=O)[nH]1` [Acyclovir], the startle is -0.609.

As to `CC(C)(C)NC(=O)[C@@H]1C[C@@H]2CCCC[C@@H]2CN1C[C@@H](O)[C@H](Cc1ccccc1)NC(=O)[C@H](CC(N)=O)NC(=O)c1ccc2ccccc2n1` [Saquinavir mesylate], the startle worked out at 0.811.

For `C[C@]12CCC(=O)C=C1CC[C@@H]1[C@@H]2[C@@H](O)C[C@@]2(C)[C@H]1CC[C@]2(O)C(=O)CO` [Hydrocortisone], the startle worked out at 0.463.

In the case of `C[C@H]1C[C@@H]2[C@H]([C@@H](O)C[C@@]3(C)[C@H]2CC[C@]3(O)C(=O)CO)[C@@]2(C)C=CC(=O)C=C12` [Methylprednisolone], the startle turned out to be 0.408.

For `Cc1ccsc1C(=CCCN1CCC[C@@H](C(=O)O)C1)c1sccc1C` [Tiagabine hydrochloride], the startle is 7.31.
